Compound activity deposited in PubChem BioAssay by National Center for Advancing Translational Sciences (NCATS).
A selection: hits, their analogues and other compounds. The true share with any hit is near 7.4%.
Luc counter – blocks Kinase-Glo luciferase, a counter-screen artifact. Q27757. 0.28% of 200,000 active. Kinase-Glo luciferase, ATP luminescence, 8 min. Potency, µM (titrated, usually from 38.3 µM), usual class: inhibitors; note: nearly all actives have a fitted effect of over 60% in size
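Compound is pinned into ATP-containing buffer (10 uM ATP, imidazole pH 7.2, 7 mM MgCl2). Kinase-Glo luciferase reagent is then added. Light output is recorded following an 8-min room-temperature incubation.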
NPC1 promoter act – activators of NPC1 promoter; AID 485313; Potency, µM (highest dose often 9.22 µM), usual class: activators; Huh7 NPC1 promoter luciferase reporter, 24 h; 2.4% of 320,000 active; note: nearly all actives have a fitted effect of over 60% in size
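NPC1 promoter–luciferase Huh7 cells; 24 h compound; luminescence.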
ELG1 genotox – induces genotoxicity in HEK293T cells with luciferase-tagged ELG1; HEK293T ELG1-luciferase reporter, luminescence, 16 h; AID 504466; Potency, µM (doses to about 46 µM), hits mostly activators; 1.3% of 330,000 active; note: nearly all actives have a fitted effect of over 60% in size
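Cells (2,000/well) expressing the ELG1-luciferase fusion are dosed by pin tool and kept 16 hr at 37 °C, 5% CO2. Signal comes from ONE-Glo luciferase reagent after 30 min at room temperature.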
SMN2 splice up – increases expression of the SMN2 splice variant | HEK293 SMN2-luciferase splicing reporter, luminescence, 30-36 h | Potency, µM (top dose mostly 46.1 µM), hits mostly activators | 2.8% of 210,000 active; note: nearly all actives have a fitted effect of over 55% in size
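HEK293 cells carry an SMN2 minigene-luciferase reporter in which exon 7 inclusion puts luciferase in frame. Cells were seeded at 2000 cells/well, attached for 10-12 hours, then exposed to compounds for 30-36 hours at 37C before ONE-Glo luminescence.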
FLuc counter – counter-screen for miR-21 project: firefly luciferase inhibitors or activators | P08659 | 6.9% of 360,000 active | Potency, µM (highest dose often 57.5 µM), most hits filed as inhibitors | purified FLuc, Km substrates, luminescence inhibition; note: nearly all actives have a fitted effect of over 55% in size
Target sequence (P08659 whole entry, looked up): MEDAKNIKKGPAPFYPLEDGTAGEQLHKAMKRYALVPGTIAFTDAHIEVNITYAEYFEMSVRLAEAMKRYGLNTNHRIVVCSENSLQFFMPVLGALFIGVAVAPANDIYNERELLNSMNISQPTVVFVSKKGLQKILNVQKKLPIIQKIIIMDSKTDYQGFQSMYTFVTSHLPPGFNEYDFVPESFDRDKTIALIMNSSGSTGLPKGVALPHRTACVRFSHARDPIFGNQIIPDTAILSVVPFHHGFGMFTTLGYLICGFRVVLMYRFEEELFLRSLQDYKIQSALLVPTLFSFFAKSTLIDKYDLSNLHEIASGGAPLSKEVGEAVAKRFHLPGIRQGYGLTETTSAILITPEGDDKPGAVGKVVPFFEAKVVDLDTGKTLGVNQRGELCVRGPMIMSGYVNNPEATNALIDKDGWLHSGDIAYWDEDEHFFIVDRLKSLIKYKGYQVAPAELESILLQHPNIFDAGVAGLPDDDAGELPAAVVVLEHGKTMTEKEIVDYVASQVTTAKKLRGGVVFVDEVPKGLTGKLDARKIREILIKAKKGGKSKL
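Purified P. pyralis luciferase (10nM final) with 10uM D-luciferin and 10uM ATP (Km levels) in 50mM Tris acetate pH 7.5, 10mM Mg acetate, 0.01% Tween-20, 0.05% BSA; qHTS 6-point titration, ~60 µM downward; luminescence read.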
Rab9 promoter act – activators of Rab9 promoter | Huh7 Rab9 promoter-luciferase reporter, luminescence, 24 h | Potency, µM (top dose mostly 9.22 µM), hits mostly activators | 2.8% of 320,000 active; note: nearly all actives have a fitted effect of over 60% in size
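Quantitative HTS format; Huh7 Rab9-luciferase reporter cells (1500/well) receive compound 2 h post-plating, incubate 24 h at 37 °C, then get luciferase reagent for 10 min before luminescence reading.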
A number is an active result; [ ] = dose if it differs, or a comment. Calls come from the whole dose curve; as a rule, active = well fitted curve in the direction sought with a large enough effect; inconclusive = small, poorly fitted or top-dose-only effect, or another doubt; inactive = no such curve, though single readings can be large; an effect the other way counts as inactive or inconclusive.

O=C(Nc1ccc(-n2ccc(C(F)(F)F)n2)cc1)Nc1cccc(Cl)c1 was read as NPC1 promoter act inactive, ELG1 genotox inactive, FLuc counter 11µM and Rab9 promoter act inactive.
For Cc1ccnc(NC(=O)/C=C/c2cccs2)c1 the results were Luc counter inactive, NPC1 promoter act 0.63µM, ELG1 genotox inconclusive, SMN2 splice up 4µM, FLuc counter 3µM and Rab9 promoter act 0.63µM.
For C[C@@H]1C[C@H](OC(=O)[C@@H](O)c2ccccc2)CC(C)(C)N1C the results were Luc counter inactive and SMN2 splice up inactive.
For CCCOc1cccc(C(=O)N/N=C/c2ccoc2)c1 the results were NPC1 promoter act inactive, ELG1 genotox inconclusive, FLuc counter 13µM and Rab9 promoter act inactive.
`Cc1ccc(C(=O)Nc2nnc(C)s2)o1` gave Luc counter inactive, NPC1 promoter act inactive, ELG1 genotox inactive, SMN2 splice up inactive, FLuc counter inactive and Rab9 promoter act inactive.
COc1cc(OC)cc(C(=O)Nc2ccc(-c3nc4ccccc4o3)cc2)c1 was read as Luc counter inactive, NPC1 promoter act inactive, ELG1 genotox inactive, SMN2 splice up inactive, FLuc counter inactive and Rab9 promoter act inactive.
`CNC(=O)c1c(Cl)cnn1-c1ccc(C)cc1` gave NPC1 promoter act 2.2µM, ELG1 genotox inconclusive, FLuc counter 12µM and Rab9 promoter act 3.2µM.
For Cc1ccccc1C[C@H](C(=O)O)N1C(=O)c2ccc(C(=O)O)cc2C1=O the results were NPC1 promoter act inactive, FLuc counter inactive and Rab9 promoter act inactive.
COc1ccc(-c2ccc(-c3nnc(-c4cc(OC)ccc4OC)o3)cc2)cc1 was read as Luc counter inactive, NPC1 promoter act inactive, ELG1 genotox inactive, SMN2 splice up inactive, FLuc counter inactive and Rab9 promoter act inactive.
`COc1ccc(C(=O)/C=C/c2ccccc2C(F)(F)F)cc1` gave Luc counter inactive, NPC1 promoter act inactive, ELG1 genotox inactive, SMN2 splice up inactive, FLuc counter 12µM and Rab9 promoter act inactive.
For O=C(Nc1nc2ccc(F)cc2s1)C1=COCCO1 the results were NPC1 promoter act 0.71µM, ELG1 genotox inconclusive, FLuc counter 0.43µM and Rab9 promoter act 0.28µM.
Screening CSc1ccc(N=Nc2c(C)[nH]n(C)c2=O)cc1 returned NPC1 promoter act inactive, ELG1 genotox inconclusive, FLuc counter 19µM and Rab9 promoter act inactive.
For COc1nc(C)ccc1-c1noc(-c2ccco2)n1 the results were Luc counter inactive, NPC1 promoter act 1.4µM, ELG1 genotox inconclusive, SMN2 splice up 5.6µM, FLuc counter 3.8µM and Rab9 promoter act 1.3µM.
C/C=C/C(=O)OCC(=O)Nc1nc2ccc(C)cc2s1 was read as Luc counter inactive, NPC1 promoter act inactive, ELG1 genotox inconclusive, SMN2 splice up inactive, FLuc counter 21µM and Rab9 promoter act inconclusive.
For COc1ccc(OC)c(C(=O)COC(=O)c2cccnc2SC)c1 the results were NPC1 promoter act inactive, ELG1 genotox inactive, FLuc counter inactive and Rab9 promoter act inactive.
Nc1ccc(C(=O)N/N=C/c2cn(Cc3ccccc3F)c3ccccc23)cc1 was read as NPC1 promoter act inactive, ELG1 genotox inactive, FLuc counter 24µM and Rab9 promoter act inactive.
For Oc1ccc(-c2[nH]nc(-c3ccccc3)c2-c2nc3ccccc3[nH]2)cc1 the results were Luc counter inactive, NPC1 promoter act inactive, ELG1 genotox inactive, SMN2 splice up inactive, FLuc counter inactive and Rab9 promoter act inactive.
For Cc1ccc(C(=O)N/N=C\c2ccncc2)s1 the results were NPC1 promoter act inactive, ELG1 genotox inconclusive, FLuc counter inconclusive and Rab9 promoter act inactive.
Screening COc1ccccc1N1CCN(C(=O)c2cnc(N3CCCCC3)c3ccccc23)CC1 returned FLuc counter inactive.
COc1ccccc1OCCNC(=O)Nc1ccc(Br)cc1 was read as Luc counter inactive, NPC1 promoter act inactive, ELG1 genotox inactive, SMN2 splice up inactive, FLuc counter inactive and Rab9 promoter act inactive.
Screening COc1ccc(-n2ncc(C(=O)NCCCN3CCCCC3)c2C2CCN(C(=O)OC(C)(C)C)CC2)cc1 returned FLuc counter inactive.
For CCOc1ccccc1C(=O)NCC(c1cccs1)S(=O)(=O)c1ccc(F)c(C)c1 (stereo not given) the results were FLuc counter inactive.
Screening O=C(O)c1cccc(N2C(=O)c3ccc(C(=O)c4cccc([N+](=O)[O-])c4)cc3C2=O)c1 returned NPC1 promoter act inactive, ELG1 genotox inactive, FLuc counter inactive and Rab9 promoter act inactive.
For COc1ccccc1NC(CC(=O)c1ccccc1)C(=O)OCC(=O)c1ccc(C)c(C)c1 (stereo not given) the results were Luc counter inactive, NPC1 promoter act inactive, ELG1 genotox 2.1µM, SMN2 splice up 8.9µM, FLuc counter 3µM and Rab9 promoter act inactive.
Screening CN(C)c1c(F)cc(-c2nn[nH]n2)cc1F returned NPC1 promoter act inactive, ELG1 genotox inactive, FLuc counter 15µM and Rab9 promoter act inactive.
C/C(=N\NC(=O)c1c(Cl)cnn1C)c1cccc(NC(=O)C(C)C)c1 was read as Luc counter inactive, NPC1 promoter act inactive, ELG1 genotox inactive, SMN2 splice up inactive, FLuc counter inconclusive and Rab9 promoter act inactive.
For CC1(C)Cc2nc3sc4c(N(CCO)CCO)ncnc4c3cc2CO1 the results were Luc counter inactive, NPC1 promoter act inactive, ELG1 genotox inconclusive, SMN2 splice up inactive, FLuc counter inconclusive and Rab9 promoter act inactive.
Screening Cc1ccc(C(=O)C(NC(=O)c2ccco2)N2CCOCC2)cc1 (stereo not given) returned Luc counter inactive, NPC1 promoter act inconclusive, ELG1 genotox 18µM, SMN2 splice up 13µM, FLuc counter inactive and Rab9 promoter act inconclusive.
`CCOC(=O)c1cnn(-c2cccc(Cl)c2)c1C1CCN(C(=O)OC(C)(C)C)CC1` gave SMN2 splice up inactive and FLuc counter inactive.
`CC(C)c1ccc(NC(=O)CSc2nc(=O)n(Cc3cccnc3)c3c2CCC3)cc1` gave FLuc counter inactive.
Screening COc1ccc(OCc2cc(C(=O)NCCCc3ccccc3)no2)c(Cl)c1 returned NPC1 promoter act inactive, ELG1 genotox inactive, FLuc counter inconclusive and Rab9 promoter act inactive.
`CCOC(=O)C1CCN(C(=O)c2ccc3c(c2)N=C(CC)c2cc(C)ccc2S3)CC1` gave SMN2 splice up inactive and FLuc counter inactive.
`COc1ccc(-n2c(C)cc(C(=O)NC3CCCCC3)c2C)cc1` gave Luc counter inactive, NPC1 promoter act inconclusive, ELG1 genotox inactive, SMN2 splice up inconclusive, FLuc counter 13µM and Rab9 promoter act 3.5µM.
